# Source: PubChem BioAssay
# Many of the other results were omitted from the sample, so hits are more common in it than they were.
# Pf Dd2 inh = Plasmodium falciparum Dd2 growth inhibition | P. falciparum Dd2 growth, SYBR Green, 72 h | Potency, µM (titrated, usually from 28.9 µM), inactives show top-dose activity, negative = inhibition, most hits filed as inhibitors | actives 4.3% (n = 120,000) | AID 1347417; active = well fitted inhibition curve with a large enough effect;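 also: plate controls were DMSO vehicle for no effect and reference drug for full effect; nearly all actives have a fitted effect of over 65% in size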
#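 Infected erythrocytes (Dd2, 0.3% parasitemia, 2.5% hematocrit final) are added to compound in RPMI-1640/Albumax II medium, grown 72 h at 37C in low oxygen, then lysed with saponin/Triton-X containing SYBR Green and read by fluorescence.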
# An asterisk follows results filed as active; i = inactive; [ ] = remark or other dose. Potency is read from the fitted curve at half-maximal effect.
SMILES,Pf Dd2 inh
CCc1cccc(C)c1NC(=O)Cn1nc2n(c1=O)CCCC2,i
CC(NC(=O)C1CCCN(c2cnc3nccnc3c2)C1)c1cccnc1 (centres undefined),i
COc1ccccc1CNC(=O)c1c(O)nc2cc(C)ccn2c1=O,16.2%
CCOC(=O)c1ccccc1NC(=O)NC(C)c1c(-n2cccc2)sc(C)c1C (centres undefined),11.2µM*
COc1ccccc1Cc1nc(-c2nnn3c2COC(c2ccc(C)cc2)C3)no1 (centres undefined),7.94µM*
CCOC(=O)C1=C(C)N=C2SC=C(CC(=O)NCCc3cccs3)N2C1c1ccccc1F (centres undefined),-9.7%
Cc1noc(-c2cn(C3CCN(C(=O)c4cccs4)CC3)nn2)n1,11.3%
O=C1NC(=NC2CCCC2)C2(CCCN(CC3CCCCC3)C2)N1c1cc(F)cc(F)c1 (centres undefined),4.47µM*
O=C1CCN(C(=O)c2ccccc2)CCCC(C(=O)NCCc2ccccc2)CCN1 (centres undefined),0.5%
CCCNC(=O)[C@@H]1Cc2cn(Cc3nccn3C)c3cccc(c23)[C@H](CC(C)C)N1,10µM*
COc1ccc(-c2cc(N3CCC(NC(=O)c4cccc(OC(F)(F)F)c4)C3)n[nH]2)cc1 (centres undefined),-7.6%
CN(CC1CCOCC1)C(=O)CC1CCCCC1,0.9%
CC(CCc1ccccc1)NC(=O)Cn1ncc2c3ccccc3n(Cc3ccccc3F)c2c1=O (centres undefined),-15.7%
O=C(NC1CCCC1)c1ccc(CSc2nc3cccnc3n2Cc2ccc(F)cc2)cc1,28.1%
CCCCN1C(=O)CC[C@H]2CN(C(=O)CCn3cccc3)CC[C@H]21,-21.6%
O=C([C@@H]1C[C@H](Oc2ccccc2)CN1C(=O)CCCc1ccccc1)N1CCOCC1,7.3%
COc1ccccc1NC(=O)c1ccccc1NC(=O)c1ccccc1,-0.8%
O=C(Nc1ccc(F)cc1F)C1CCN(c2ncccn2)CC1,49.6%
Cc1ccc(C(=O)N2CC3(Cc4ccccc4NC3=O)C2)cc1,9.3%
Oc1c(C(c2ccccc2)N2CCN(c3ccccc3)CC2)sc2nc(-c3ccco3)nn12 (centres undefined),56.7%
COc1ccc(NC(=O)c2cc3c(N(C)Cc4ccccc4)nc(C)cn3n2)cc1OC,i
Cc1c(Cl)cccc1-n1ncc(C(=O)N2CCC(C)CC2)c1C1CCN(C(=O)OC(C)(C)C)CC1,11.2µM*
COc1cc2c(cc1OC)C(C[C@H]1CN(C(=O)C(=O)O)CC[C@H]1CC(=O)O)=NCC2,-18.6%[44.1 µM]
Cc1cc2cc(-c3c(C)noc3C)nc(Nc3ccccc3)c2o1,-28.5%[44.1 µM]
CC(C)c1ccc(CC(=O)N2CCCc3ncc(C(=O)NCCc4ccccc4)cc32)cc1,i
SMILES,Pf Dd2 inh
COC(=O)c1c(NC(=O)c2ccc(S(=O)(=O)N3CCC(C)CC3)cc2)sc2c1CCN(C)C2,i
CN(Cc1ccccc1)C(=O)c1cccc2c1CCN2C(=O)Nc1ccccc1,6.31µM*
Cc1cc(C(=O)N2C[C@@H](Oc3cccnc3)C[C@H]2C(=O)N2CCOCC2)nn1C,7.6%
O=C(COc1ccc(F)cc1)N1CCC(N2CC3CC(C2)[C@H]2CCCC(=O)N2C3)CC1 (some centres undefined),-10.6%
COc1ccccc1-c1nocc1CCC(=O)O,16.3%
CCOc1ccc(NC(=O)Cn2cc(C(=O)c3ccc(C)c(C)c3)c(=O)c3cc(OC)c(OC)cc32)cc1,11.7%
CCOC(=O)c1ccccc1NC(=O)Cn1c2ncccc2c(=O)n1-c1ccccc1,i
COc1ccc(Cl)cc1-c1ccc2c(c1)C(=O)N1CCN(C(=O)c3cccs3)C[C@@H]1C(=O)N2,i
CC(C)c1ccc(CC(=O)N2CCCc3ncc(C(=O)NCCN4CCCC4)cc32)cc1,-6.7%[44.1 µM]
O=C(NC1CCc2nn(CC3CC3)c(=O)n2CC1)c1ccc[nH]c1=O (centres undefined),76.5%
O=C(CCc1ccnc(N2CCOCC2)c1)N1CCN(C(=O)c2ccco2)CC1,33.6%
Cc1ccccc1C(=O)N[C@@H]1CN(C)C[C@H]1CN(C)C,6.2%
CCN1CCCC2(Cc3ccccc3CN(C(=O)CCC(=O)O)C2)C1 (centres undefined),16.6%
CN1C(=O)[C@@H]2C[C@@H](CN2C(=O)COc2ccccc2)Oc2ccccc21,-1.9%[44.1 µM]
Cc1noc([C@@H](C)NC(=O)C2CC2)c1C(=O)O,25.9%[44.1 µM]
CCCNC(=O)CCc1c(C)nc2nc(CNC(=O)c3ccccc3)nn2c1C,12.8%
CCc1cccc2c(C(CC(=O)NCCc3ccc(OC)c(OC)c3)c3cccc(OC)c3)c[nH]c12 (centres undefined),-15.6%
CCN1c2cc(C(=O)NCc3ccccc3OC)ccc2C(=O)N2CCCCCC21 (centres undefined),5.01µM*
COc1ccccc1N1CCN(C(=O)c2cnn(C(C)(C)C)c2C2CCN(C(=O)OC(C)(C)C)CC2)CC1,6.31µM*
CCOc1cc(CNC(=O)NC2COc3ccc(OC)cc3C2)cc(OCC)c1OCC (centres undefined),-18.1%
Fc1ccc(CNc2cc3c(cn2)NCCN(Cc2ccccc2)C3)cc1,i
CCC1=C(C(=O)OC)C(c2ccccc2F)N2C(CC(=O)N3CCCC3)=CSC2=N1 (centres undefined),-12.2%
